HP1b binding inh: HP1-beta chromodomain-methylated histone interaction inhibition | P83916 | AlphaScreen HP1-beta / biotin-H3K9me3 peptide binding | Potency, µM (series often up to 114 µM), most hits filed as inhibitors | 0.56% of 390,000 active; further: nearly all actives have a fitted effect of over 70% in size
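AlphaScreen: HP1-beta (50 nM) preformed 30 min with biotin-H3(1-18)K9me3 peptide (50 nM) in PBS pH 7.4, 0.01% Tween-20. Compound added for 30 min at RT, then streptavidin donor/nickel chelate acceptor beads (10 ug/mL) for 30 min.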
GLS inh: glutaminase GLS (human) inhibition; 0.21% of 410,000 active; Potency, µM (doses to about 45.5 µM), actives largely listed as inhibitors; O94925; GLS enzymatic activity, qHTS titration
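Enzyme dispensed in phosphate buffer (45 mM, pH 8.2, 0.02% Tween-20), compounds pinned in, then 1 mM L-glutamine solution and the glutamate oxidase–HRP–Amplex Red mix added; fluorescence read immediately and again after 30 min at room temperature.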
G9a inh: G9a (human) methyltransferase inhibition. Q96KQ7. G9a H3K9 monomethylation, AlphaScreen, 2 h. Potency, µM (top dose mostly 102 µM), most hits filed as inhibitors. 8.8% of 350,000 active; further: nearly all actives have a fitted effect of over 75% in size
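Readings reflect AlphaScreen signal from monomethyl-H3K9 antibody detection. HMT at 20 nM; substrate b-H3K9 500 nM; cofactor SAM 20 uM; 2 h RT reaction; compounds tested as titrations in qHTS with 15 min preincubation.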
BAZ2B inh: blocks human BAZ2B; Q9UIF8; AlphaScreen BAZ2B-H3K14Ac peptide displacement; Potency, µM (top dose mostly 114 µM), most hits filed as inhibitors; 4.4% of 360,000 active; AID 504333; further: nearly all actives have a fitted effect of over 60% in size
Target sequence (Q9UIF8 whole entry, looked up): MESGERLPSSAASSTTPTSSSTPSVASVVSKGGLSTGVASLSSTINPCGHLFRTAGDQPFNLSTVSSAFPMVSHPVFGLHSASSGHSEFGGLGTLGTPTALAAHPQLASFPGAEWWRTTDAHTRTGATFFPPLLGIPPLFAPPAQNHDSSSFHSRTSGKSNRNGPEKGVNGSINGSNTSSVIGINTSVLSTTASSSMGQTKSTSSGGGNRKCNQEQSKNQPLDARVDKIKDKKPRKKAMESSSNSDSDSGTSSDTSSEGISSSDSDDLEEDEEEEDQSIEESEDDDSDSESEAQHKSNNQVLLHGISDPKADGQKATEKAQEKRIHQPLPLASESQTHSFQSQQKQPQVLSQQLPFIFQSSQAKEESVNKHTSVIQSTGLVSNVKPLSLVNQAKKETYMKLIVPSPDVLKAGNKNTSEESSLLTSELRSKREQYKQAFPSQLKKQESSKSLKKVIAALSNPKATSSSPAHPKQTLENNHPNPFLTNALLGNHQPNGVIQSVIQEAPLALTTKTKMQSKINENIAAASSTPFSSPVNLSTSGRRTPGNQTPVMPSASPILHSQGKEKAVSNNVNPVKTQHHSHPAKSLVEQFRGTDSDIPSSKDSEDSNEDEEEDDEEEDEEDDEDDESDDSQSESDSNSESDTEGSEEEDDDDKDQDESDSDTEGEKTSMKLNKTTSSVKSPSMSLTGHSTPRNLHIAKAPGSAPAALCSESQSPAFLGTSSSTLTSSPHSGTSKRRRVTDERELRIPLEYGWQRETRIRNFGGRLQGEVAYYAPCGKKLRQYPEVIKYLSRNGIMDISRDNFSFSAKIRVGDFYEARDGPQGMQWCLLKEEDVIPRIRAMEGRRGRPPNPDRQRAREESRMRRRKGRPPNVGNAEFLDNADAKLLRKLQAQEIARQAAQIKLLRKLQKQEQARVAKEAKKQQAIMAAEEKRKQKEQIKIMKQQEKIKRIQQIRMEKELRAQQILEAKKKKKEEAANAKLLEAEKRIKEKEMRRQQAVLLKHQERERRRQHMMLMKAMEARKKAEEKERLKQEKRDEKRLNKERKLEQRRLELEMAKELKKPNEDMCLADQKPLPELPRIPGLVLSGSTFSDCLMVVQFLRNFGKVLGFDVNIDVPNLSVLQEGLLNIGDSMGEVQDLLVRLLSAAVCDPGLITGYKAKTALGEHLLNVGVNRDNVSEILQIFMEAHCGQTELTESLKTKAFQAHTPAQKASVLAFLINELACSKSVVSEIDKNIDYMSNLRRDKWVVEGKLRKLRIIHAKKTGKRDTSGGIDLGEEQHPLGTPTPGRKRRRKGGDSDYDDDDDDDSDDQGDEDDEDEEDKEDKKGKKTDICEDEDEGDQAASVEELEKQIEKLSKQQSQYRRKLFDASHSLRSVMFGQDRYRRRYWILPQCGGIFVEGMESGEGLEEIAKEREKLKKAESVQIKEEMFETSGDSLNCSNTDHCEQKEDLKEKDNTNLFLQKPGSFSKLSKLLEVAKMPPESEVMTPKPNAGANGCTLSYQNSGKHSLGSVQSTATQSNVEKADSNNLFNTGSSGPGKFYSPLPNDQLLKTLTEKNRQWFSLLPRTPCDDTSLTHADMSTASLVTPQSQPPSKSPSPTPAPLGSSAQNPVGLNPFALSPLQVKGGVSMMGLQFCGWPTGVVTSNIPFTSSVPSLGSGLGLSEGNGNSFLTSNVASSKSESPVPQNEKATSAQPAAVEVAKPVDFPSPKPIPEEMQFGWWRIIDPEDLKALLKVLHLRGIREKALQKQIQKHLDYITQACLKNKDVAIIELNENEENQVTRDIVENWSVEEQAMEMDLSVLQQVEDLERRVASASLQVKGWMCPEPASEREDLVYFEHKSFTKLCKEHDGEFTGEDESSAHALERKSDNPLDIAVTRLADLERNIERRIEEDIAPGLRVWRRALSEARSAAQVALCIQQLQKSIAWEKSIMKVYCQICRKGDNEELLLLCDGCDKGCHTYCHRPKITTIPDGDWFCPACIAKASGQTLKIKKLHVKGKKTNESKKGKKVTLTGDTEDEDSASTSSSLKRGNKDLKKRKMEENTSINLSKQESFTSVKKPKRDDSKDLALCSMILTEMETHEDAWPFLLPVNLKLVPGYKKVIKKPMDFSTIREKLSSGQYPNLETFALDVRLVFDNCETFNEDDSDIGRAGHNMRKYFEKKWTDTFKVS
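Inhibition is scored as reduced AlphaScreen emission. The BAZ2B/b-H3(5-23)K14Ac complex (50 nM each) in PBS pH 7.4, 0.01% Tween-20 meets compound (up to 110 uM) for 30 min at RT before bead addition.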
JMJD2A Tudor: JMJD2A Tudor domain (human) inhibition; Potency, µM (top dose mostly 114 µM), actives largely listed as inhibitors; O75164; AlphaScreen JMJD2A-Tudor / H3K4me3 peptide binding; 4.4% of 390,000 active; further: nearly all actives have a fitted effect of over 50% in size
Hits are given with their value; – = inactive; ? = inconclusive; · = no result shown; [ ] = remark or other dose. Shown are actives, neighbours in structure and some others; about 10% of the full set was active somewhere. The call rests on the fitted dose curve; in most records, active means well fitted curve in the direction sought with a large enough effect; inconclusive means small, poorly fitted or top-dose-only effect, or another doubt; inactive means no such curve, though single readings can be large; an effect the other way counts as inactive or inconclusive.

SMILES | HP1b binding inh | GLS inh | G9a inh | BAZ2B inh | JMJD2A Tudor
CN(C(=O)Cn1cnc2onc(-c3ccc(F)cc3)c2c1=O)c1ccccc1Cl | – | ? | – | – | –
COc1cc(CN(CC2CCCO2)C(=O)c2ccc(F)cc2)cc(OC)c1OC (stereo not given) | – | – | – | – | –
CN(Cc1ccccc1)C(=O)[C@@H]1CCCN1C(=O)[C@@H]1CCCN1C(=O)c1cccc(Cl)c1 | · | – | · | · | ·
COc1ccc(-c2nc(SC)n(C)c(=O)c2C#N)cc1OC | – | – | –[2.33 µM] | – | –
CCNC(=O)C1CCCN(C(=O)c2ccc(OC)c(OC)c2)CC1 (stereo not given) | · | – | · | · | ·
CC1CC(C)CN(C(=O)C(Cc2ccccc2)NC(=O)c2ccccc2)C1 (stereo not given) | – | – | – | – | –
CN(C)c1ccc(C2CC(=O)C=C(Nc3ccccc3N)C2)cc1 (stereo not given) | – | – | · | 44.7µM | ?
Cc1[nH]c2c(ccc3cccnc32)c1C | ? | – | –[12.7 µM] | 35µM | 45µM
CCOC(=O)c1sc(=S)n(-c2ccc3c(c2)OCO3)c1N | ? | – | –[0.501 µM] | ? | ?
CC1(C)Cc2c(C#N)c(N3CCN(C(=O)c4ccco4)CC3)nc(-c3ccco3)c2CS1 | – | ? | 10µM | 20µM | 50.1µM
CC1(C(=O)NS(=O)(=O)C2CC2)CCN(C(=O)COCc2ccccc2)C1 (stereo not given) | · | – | · | · | ·
COC(=O)c1ccc(OCC2c3cc(OC)c(OC)cc3CCN2C(=O)c2ccco2)cc1 (stereo not given) | – | – | 50.1µM | ? | ?
Cn1c(=O)c2c([nH]c(=S)n2CCCc2ccccc2)n(C)c1=O | 15.8µM | ? | –[0.501 µM] | 28.2µM | 5.01µM
Cc1ccc(C(C)C)c(OCCNCCc2ccccc2)c1 | ? | – | · | ? | 25µM
O=C(COC(=O)/C=C/c1ccc([N+](=O)[O-])cc1)NCc1ccco1 | – | – | – | – | –
CN(CCC#N)C(=S)Nc1ccc(S(=O)(=O)N2CCOCC2)cc1 | – | – | – | · | –
COc1cc(/C=N/N2C(C)CCCC2C)cc(OC)c1O (stereo not given) | – | – | ? | – | –
Cc1ccc(S(=O)(=O)N2CCN(C(=O)COC(=O)/C=C/c3ccccc3[N+](=O)[O-])CC2)c(C)c1 | – | – | ? | – | –
COc1cc(/C=C2\SC(=Nc3ccc(Cl)c(C(=O)O)c3)NC2=O)c(Br)c(Br)c1O | ? | ? | 32µM | 45µM | 79µM
Nc1nc(NCc2ccco2)nc(N2CCCC2)c1[N+](=O)[O-] | – | – | · | 71µM | –
Cc1cccc(-c2nc(CS(=O)CC(=O)N3CCc4ccccc4C3)c(C)o2)c1 (stereo not given) | – | – | 31.6µM | – | –
COc1ccc(OC)c(CNC(=O)CCc2cn(C)c3ccccc23)c1 | – | – | ? | – | ?
CCOc1ccccc1C1C(C#N)=C(N)SC(N)=C1C#N | – | – | ? | – | 79.4µM
Cc1ccn2cc(CNS(=O)(=O)c3ccc4ccccc4c3)nc2c1 | – | – | 70.8µM | – | –
CC1COCC(C)N1C(=O)c1cccnc1 (stereo not given) | · | – | · | · | ·
SMILES | HP1b binding inh | GLS inh | G9a inh | BAZ2B inh | JMJD2A Tudor
O=C1NC(c2ccco2)Nc2sc3c(c21)CCN(Cc1ccccc1)C3 (stereo not given) | – | – | 28µM | ? | ?
Cc1sc2nc(C3CC3)nc(SCC(=O)N3c4ccccc4CC3C)c2c1C (stereo not given) | – | – | – | – | –
CN(C)c1ccc(CNc2nc(-c3ccco3)nn2S(C)(=O)=O)cc1 | – | – | ? | ? | –
CC1CC(C)(C)CC2(C1)NC(=O)N(CC(=O)N1CCN(Cc3ccc(C#N)cc3)CC1)C2=O (stereo not given) | – | – | 50µM | – | –
CCc1ccc(NC(=O)CSc2nc(-c3ccc(C)cc3)nc3c2Cc2c(CO)cnc(C)c2O3)cc1 | – | – | –[12.7 µM] | 50.1µM | –
COCC1CCCN(C(=O)c2ccc(OC3CCN(Cc4ccccn4)CC3)cc2)C1 (stereo not given) | – | – | – | – | 28µM
CC1CCN(C(=O)CNC(=O)c2ccc(Br)o2)CC1 | – | – | · | · | –
CN(C)CCOc1cccc(Cl)c1 | ? | – | 8.91µM | ? | 22.4µM
O=C(CSc1cccc[n+]1[O-])Nc1ccc([N+](=O)[O-])cc1Cl | – | – | 56µM | – | –
CCC1CCCCN1C(=O)COc1ccc2c(c1)OCO2 (stereo not given) | – | – | 70.8µM | – | –
Cc1ccc(-n2c(COc3cccc(C)c3)n[nH]c2=S)cc1 | – | – | 4.5µM | – | –
COc1ccc2oc(=O)c(/C(C)=N/Nc3ccccc3)cc2c1 | – | – | 13µM | · | –
Cc1ccc(C2(C)NC(=O)N(CC(=O)NCCC3=CCCCC3)C2=O)cc1 (stereo not given) | – | – | ? | – | –
COc1ccc(/C=C/C(=O)c2ccc3ccccc3c2O)cc1CN1CCOCC1 | ? | – | 6.3µM | 14µM | ?
COc1cc(CC(=O)N2CCN(S(=O)(=O)c3ccc(C)cc3)CC2)cc(OC)c1OC | – | – | · | · | –
COc1ccc(CN2CCN(Cc3ccco3)CC2)cc1 | 20µM | – | ? | 20µM | 4µM
Cc1cccc(-c2noc(CN(C(=O)COc3ccc(Br)cc3C)C(C)C)n2)c1 | – | – | – | – | –
CCOc1ccc(N/C(C)=C/C(=O)c2ccc3c(c2)OCCO3)cc1 | – | – | · | ? | ?
O=C(NCc1ccco1)c1ccccc1-c1ccccc1 | – | – | – | – | –
Cc1ccc(OCCSc2nc3ccc(NC(=O)c4ccc5c(c4)OCO5)cc3s2)cc1 | – | – | – | – | –
Cc1ccc(O)c(C(CC(=O)NCC2(c3ccccc3)CCCC2)c2ccccc2)c1 (stereo not given) | – | – | – | – | –
CSCCC(NC(=O)c1ccco1)C(=O)N1CC(C)OC(C)C1 (stereo not given) | – | – | –[12.7 µM] | – | –
O=C(c1ccccc1Cl)N1CCCCC1CCN1CCCCC1 (stereo not given) | – | – | – | – | –
O=C(OCC(=O)N1CCc2ccccc21)c1ccc[nH]c1=O | – | – | – | – | 14µM
CN(C)c1ccc(/C=C/c2nc3ccccc3c(=O)[nH]2)cc1 | – | – | – | – | –
O=C(Oc1ccc(N(Cc2cccs2)C2=NS(=O)(=O)c3ccccc32)cc1)c1ccccc1F | – | · | – | ? | –
c1ccc(Oc2cccc(OCCCn3cncn3)c2)cc1 | – | – | –[12.7 µM] | – | –
Cc1ccsc1/C=N/Nc1cccc(C(=O)O)c1 | – | – | 45µM | – | –

Bioassay records from PubChem BioAssay.
